From PubChem BioAssay (NCI)
Where “and” joins values, the source holds several entries; their conditions need not be identical. Identical values can stand only once. The panel holds about 83,000 compounds, 20% with a hit somewhere; the sample as a whole holds those more often.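 Growth was measured after 48 h exposure to one concentration of compound in 96-well plates. Values under 10 count as active.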 Calls of active or inactive are those of the source.

Tested on: MDA-MB-468 breast
Test: NCI-60 one-dose screen, 48 h (100 = growth as untreated, 0 = no growth, -100 = all killed)
Conditions: 10 µM unless noted
Method: Growth inhibition of the MDA-MB-468 human Breast tumor cell line is measured as a screen for anti-cancer activity. Cells are grown in 96 well plates and exposed to the test compound for 48 hours. Compounds are tested at a single concentration, which is 10^-5 M for most compounds. The reported endpoint is percent growth (GI% or GIPRCNT), where numbers from 0 - 100% represent growth inhibition, and numbers from -100% - 0 represent cell death. For example, a value of 40 represents 60% growth inhibition. A value of 0 means no net growth occurred over the course of the experiment. A value of -40 indicates 40% of cells at the beginning of the experiment died by the end of the experiment. A value of -100 means all cells are dead at the end of the experiment.
NCI-60 Human Tumor Cell Lines Screen was performed using the standard one-dose NCI protocol, which is described in more detail at https://dtp.cancer.gov/discovery_development/nci-60/default.htm.
Compounds with GIPRCNT values below 10 were considered active. Activity score was based on GIPRCNT using the following formula: […]
Score is 0 for GIPRCNT values of 100 or above, 50 for GIPRCNT values of 0, and 100 for GIPRCNT values of -100.

Compound | growth
CC1=C(CN)C2=C(C)C3(CC3)[C@@](C)(O)C(=O)C2=C1 | 73.2% (inactive)
O=S(=O)(F)c1ccc(Cl)cc1 | 121% (inactive)
N#Cc1nc(-c2ccccc2)oc1N1CCC(S(=O)(=O)F)CC1 | 110% (inactive)
CC(C)=CCc1c(O)c(C(=O)CC(C)C)c(O)c2c(-c3ccccc3)cc(=O)oc12 | 23.1% (inactive)
CCOC(=O)c1cncn1C(C)c1ccccc1 (stereo not given) | 97.6% (inactive)
CCCC[C@H](NC(=O)[C@H]1CCCCN1C)C(=O)N(C)[C@H](C[C@@H](OC(C)=O)c1nc(C(=O)N[C@@H](Cc2ccccc2)C[C@H](C)C(=O)OCC)cs1)C(C)C | 31.2% (inactive)
COc1cc(NCCCN=C(N)N)c2ncccc2c1 | -37.1% (active)
CC12OOC(C)(OO1)C2CCC(=O)NCCCNc1ccnc2cc(Cl)ccc12 (stereo not given) | -52.7% (active)
CC(=O)O[C@H]1CC[C@]2(C)[C@H]3CC[C@]4(C)[C@@H](OC(C)=O)CC[C@H]4[C@@H]3[C@@H](C)[C@]2(O)C1 | 104% (inactive)
COC(=O)C12CC(NC(=O)c3csc([C@@H](C[C@H](C(C)C)N(C)C(=O)[C@@H](NC(=O)[C@H]4CCCCN4C)C4CC4)OC(C)=O)n3)(C1)C2 | 30.1% (inactive)
C=CCN=C([Se])NC(=O)c1ccc2c(c1)OCO2 | 110% (inactive)
COC(=O)[C@@H](C)C[C@H](Cc1ccccc1)NC(=O)c1csc([C@@H](C[C@H](C(C)C)N(C)C(=O)[C@@H](NC(=O)CN(C)C)C2CC2)OC(C)=O)n1 | -0.222% (active)
CC1(C)C2CCC1(CS(=O)(=O)O)C(=O)C2 (stereo not given) | 123% (inactive)
COc1cc2c(cc1OC)[C@@H]1N(CC2)C(=O)c2ccccc2[C@@]1(C)C(=O)O | 103% (inactive)
CC[C@H](C)[C@H](NC(=O)[C@H]1CCCCN1C)C(=O)N(C)[C@H](C[C@@H](OC(C)=O)c1nc(C(=O)N[C@@H](Cc2ccccc2)C[C@H](C)C(=O)OC)cs1)C(C)C | -7.99% (active)
S=P(N1CCCCCC1)(N1CC1)N1CC1 | 105% (inactive)
Oc1c(O)c(Cl)c(Cl)c(Cl)c1Cl | 74.2% (inactive)
O=C1c2ccccc2C(=O)C(Cl)C1Cl (stereo not given) | -89.9% (active)
CCOC(=O)[C@@H](C)C[C@H](Cc1ccccc1)NC(=O)c1csc([C@@H](C[C@H](C(C)C)N(C)C(=O)[C@@H](NC(=O)[C@H]2C[C@H](O)CCN2C)C(C)C)OC(C)=O)n1 | 21.8% (inactive)
O=C(O)CNCP(=O)(O)O | 102% (inactive)

Compound | growth
COc1ccc(/C=C\c2cc(OC)c(OC)c(OC)c2)c(NS(=O)(=O)c2ccc(C)cc2)c1O | 23.2% (inactive)
COc1cc(C2C3=C(CCCC3=O)N(CCO)c3cc4c(cc32)CCC4)cc(OC)c1OC (stereo not given) | 93.8% (inactive)
Cc1ccc(C[As+](c2ccccc2)(c2ccccc2)c2ccccc2)cc1 | -24.3% (active)
N#C[Se]CCCNS(=O)(=O)C1CC2C=CC1C2 (stereo not given) | -30% (active)
O=CN1N=C(c2ccccc2)CC1c1sc(N(CCCl)CCCl)nc1Cl (stereo not given) | 94% (inactive)
CCCc1cc(O)c2c3c(c(=O)oc2c1)CN(C)CC3 | -3.7% (active)
CN(C)c1ccc(N)cc1 | 98% (inactive) and 5.01% (active)
O=C1C(N2CC2)=C(N2CC2)C(=O)C(N2CC2)=C1N1CC1 | 0.964% (active)
Cc1ccc2c(C(C[N+](=O)[O-])c3cccs3)c(-c3ccccc3)[nH]c2c1 (stereo not given) | -5.47% (active)
CC1=CC(=O)CCC12CCOC2=O (stereo not given) | 105% (inactive)
N#CCc1ccc(CC#N)cc1 | 100% (inactive)
O=C([Se]C1C=CCCC1)c1ccc(C(=O)[Se]C2C=CCCC2)s1 (stereo not given) | -95.7% (active)
CN(CCCCN(C)CCOS(C)(=O)=O)CCOS(C)(=O)=O | 76.9% (inactive)
c1ccc(-c2ccc3ccccc3[o+]2)cc1 | 94% (inactive)
CCC(/C=C(C)/C=C/C(=O)c1c(O)c(-c2ccc(O)cc2)c[nH]c1=O)CO (stereo not given) | 98.5% (inactive)
COCCOCCOCCOc1ccc(-n2cc(CCCN(CCNc3ccnc4cc(Cl)ccc34)C(=O)CCC(=O)O[C@@H]3O[C@@H]4OC5(C)CC[C@H]6[C@H](C)CC[C@@H]([C@H]3C)[C@@]46OO5)nn2)cc1 | 44.9% (inactive)
CC[C@]12C=CCN3CC[C@@]4(c5ccc(OC)cc5N(C)[C@H]4[C@@](O)(C(=O)OC)[C@@H]1OC(=O)CCCN1CCN(CCCC(=O)O[C@@H]4[C@]5(CC)C=CCN6CC[C@@]7(c8ccc(OC)cc8N(C)[C@H]7[C@@]4(O)C(=O)OC)[C@@H]65)CC1)[C@@H]32 | -88.4% (active)
CC(=O)OC1CC2(O)C(CCC3(C)C(c4ccc(=O)oc4)CCC32O)C2(C)CCC(OC3OC(CO)C(O)C(O)C3O)C=C12 (stereo not given) | -34.6% (active)
CN1C(=O)[C@]23SSC1(C)C(=O)N2[C@H]1Nc2ccccc2C1([C@@]12c4ccccc4N[C@@H]1N1C(=O)C4(C)SS[C@]1(C(=O)N4C)[C@H]2O)[C@@H]3O (stereo not given in full) | -88.9% (active)
CC(=C\C(=O)Oc1ccc2c3c1OC1C(O)CCC4(O)C(C2)N(CC2CCC2)CCC314)/C=C1\CCCc2ccccc21 (stereo not given) | -15.4% (active)
